# Test results reported in PubChem BioAssay (Tox21).
# “And” between values parts separate entries of the source, which are not always exact repeats. Equal entries are not always repeated. The source holds several records for some structures; these can differ, active in one and inactive in another. The source made the active and inactive calls. A call without a number means that no potency is given here. Calls follow the shape of the dose curve; as a rule, active = well fitted activation curve with a large enough effect in the repeat runs; inconclusive = weak or mixed curves; inactive = flat fitted curve, though single readings scatter.
# Test: A CellTox Green Cytotoxicity Assay to monitor cytotoxicity in HEK293 cells - 0 hour (AID 1224869); also: nearly all actives have a fitted effect of over 50% in size
# Conditions: CellTox Green fluorescence; series mostly up to 76.8 µM; cytotoxicity: at the top concentration
# Description: National Center for Advancing Translational Sciences [NCATS]
# NIH Chemical Genomics Center [NCGC]
# U.S. Environmental Protection Agency [EPA]
# National Institutes of Environmental Health Sciences [NIEHS]
# National Toxicology Program [NTP]
# Cell-based models are critical for drug discovery. Determining the natural cytotoxic effects resulting from test compounds is an essential research activity. A CellTox Green Cytotoxicity Assay to monitor cytotoxicity in real time of continues cell culture during 40 hours of the compound treatment was used to screen Tox21 10K library compounds in Hek293 cells. CellTox Green Cytotoxicity Assay is a nonlytic, homogeneous, biofluorescent method to measure cytotoxicity in cell culture after experimental manipulation. The assay system uses a proprietary asymmetric cyanine dye that is excluded from viable cells but preferentially stains the dead cell's DNA. […] Viable cells produce no appreciable increases in fluorescence. Therefore, the fluorescence signal produced by the binding interaction with dead cell DNA is proportional to cytotoxicity.
# The mixture of Hek293 cell suspension and reagents were dispensed at 600cells/6 ul/well in 1536-well tissue culture treated black solid bottom plates using a Multidrop dispenser. After the assay plates were incubated at a 37 C/5% CO2 incubator for 5 hours, 23 nL of compounds dissolved in DMSO, positive and negative controls was transferred to the assay plate by a pintool work station. The plates were incubated at 37 C for 40 hours. The fluorescence intensity were measured at 0h, 8h, 16h, 24h, 32h and 40h time points using ViewLux plate reader during compound treatment.
# Potency is read from the fitted curve at half-maximal effect.
SMILES,cytotoxicity,Potency
COP(N)(=O)SC (stereo not given),-3.34% (inactive),
CC(C)(C)C(O)(CCc1ccc(Cl)cc1)Cn1cncn1 (stereo not given),,inactive
CC(=O)C=C(C)C,,inactive
CC(C)(Cl)Cl,,inactive
CCCC1COC(Cn2cncn2)(c2ccc(Cl)cc2Cl)O1 (stereo not given),,inactive
CC(C)(C)OOC(C)(C)C,,inactive
CC(NC(C)(C)C)C(=O)c1cccc(Cl)c1 (stereo not given),,inactive
COc1ccc2c3c1O[C@H]1[C@@H](O)C=C[C@H]4[C@@H](C2)N(C)CC[C@@]341,,inactive
Cc1ccc(N)cc1Cl,,inactive
c1cc2c3c(cccc3c1)CC2,,inactive
Cc1cc(Cl)ccc1O,,inactive
c1ccc(-c2ccccc2)cc1,,inactive
CCNc1nc(NC(C)(C)C)nc(SC)n1,,inactive
CCNc1nc(NC(C)C)nc(SC)n1,,inactive
CCOP(=S)(OCC)Oc1cnc2ccccc2n1,,inactive
ClCc1cccnc1,,inactive
CNC(=O)Oc1ccccc1OC(C)C,,inactive
CC(Oc1ccc(Cl)cc1Cl)C(=O)O (stereo not given),,inactive
CCOP(OCC)OCC,,inactive
CCCCCOC(=O)c1ccccc1C(=O)OCCCCC,,inactive

SMILES,cytotoxicity,Potency
CC(C)N1C(=O)c2ccccc2NS1(=O)=O,,inactive
CCN(CC)c1ccccc1,,inactive
Cc1[nH]c(=O)n(C(C)(C)C)c(=O)c1Cl,,inactive
Nc1ccc(Oc2ccc(N)cc2)cc1,,inactive
Cc1ccc([N+](=O)[O-])cc1C,,inactive
CN1C(=O)CN=C(c2ccccc2)c2cc(Cl)ccc21,1.25% (inactive),
CN=C=S,,inactive
CCC[CH2][Sn]([Cl])([Cl])[Cl],,inactive
O=[N+]([O-])c1ccc(Oc2ccc(Cl)cc2Cl)cc1,,inactive
Nc1c(Cl)c(Cl)nc(C(=O)O)c1Cl,,inactive
COC(=O)c1ccccc1N,,inactive
CN(C)N=O,,inactive
[O-][Cl+2]([O-])O,,inactive
O=c1[nH]c(=O)[nH]c(=O)[nH]1,,inactive
C1CN2CCN1CC2,,inactive and 21.9 µM (active)
O=c1[nH]c2ccccc2c(=O)o1,,inactive
CC1C=[C-]C=C1.[C-]#[O+].[C-]#[O+].[C-]#[O+].[Mn],,inactive
CCCCN(CC)C(=O)SCCC,,inactive
CC1OC(C)OC(C)O1 (stereo not given),,inactive
COCCl,,inactive
